The whole screen tested about 16,000 compounds, of which about 5,100 (32%) were called active. Inconclusive results (about 25%) are left out. The list shows a part of the results. Values without a mark were called inactive. The call rests on the fitted dose curve; in most records, active means well fitted curve in the direction sought with a large enough effect; inconclusive means small, poorly fitted or top-dose-only effect, or effect the other way; inactive means no such curve, though single readings can be large or run the other way.
These compounds were tested against Cytochrome P450 3A4 (Homo sapiens) (UniProt P08684) (assay: Cytochrome panel assay with activity outcomes). Details: recombinant CYP, pro-luciferin dealkylation, luminescence, p450-cyp3a4; series mostly up to 57.1 µM; activity, negative = inhibition: at the top concentration.
Chain of Cytochrome P450 3A4 (Homo sapiens) (P08684 whole entry, looked up): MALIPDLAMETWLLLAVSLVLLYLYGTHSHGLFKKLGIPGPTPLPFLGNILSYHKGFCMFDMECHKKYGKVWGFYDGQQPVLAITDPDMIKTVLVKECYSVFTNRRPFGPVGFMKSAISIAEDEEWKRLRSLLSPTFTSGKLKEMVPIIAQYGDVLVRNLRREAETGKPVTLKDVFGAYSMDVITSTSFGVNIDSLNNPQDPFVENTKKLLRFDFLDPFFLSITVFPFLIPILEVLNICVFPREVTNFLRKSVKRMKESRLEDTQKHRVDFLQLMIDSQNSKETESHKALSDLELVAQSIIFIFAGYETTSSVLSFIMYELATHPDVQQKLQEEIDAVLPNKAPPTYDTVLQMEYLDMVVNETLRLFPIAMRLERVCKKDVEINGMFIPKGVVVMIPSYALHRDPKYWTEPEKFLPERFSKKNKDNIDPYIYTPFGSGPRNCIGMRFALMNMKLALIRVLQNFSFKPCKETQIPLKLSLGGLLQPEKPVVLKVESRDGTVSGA
On the % scale 0 is the no-effect control and ±100 the full control effect.

| Structure (SMILES) | activity, negative = inhibition | AC50 |
| --- | --- | --- |
| O=C(O)CC[C@@H](C(=O)O)N1C(=O)[C@@H]2[C@@H]3CC[C@H](C3)[C@@H]2C1=O | -4.14% [at 11.4 µM] | – |
| COc1cc(C(=O)NCCC(=O)NCc2ccc3c(c2)OCO3)cc(OC)c1OC | – | 0.447 µM (active) |
| O=C1CCC(c2ccccc2)(c2ccccc2)CC1 | 10.5% [at 11.4 µM] | – |
| CCOc1cc(C2NN=C(c3ccccc3)S2)ccc1OCc1ccccc1Cl (centres undefined) | 7.68% [at 2.29 µM] | – |
| C=CCOc1ccccc1OC[C@H](O)CNC(C)C | -0.918% [at 25.6 µM] | – |
| CC[N+](CC)(CC)CC[C@](O)(c1ccccc1)C1CCCCC1 | -16.7% [at 25.6 µM] | – |
| Cc1ccc(C2=Nc3ccccc3S[C@@H](c3cccc([N+](=O)[O-])c3)C2)cc1 | – | 3.98 µM (active) |
| O=[N+]([O-])c1cccc2c(Br)[nH]nc12 | – | 12.6 µM (active) |
| COCCn1c(=O)c(C)nc2cnc(N3CCNCC3)nc21 | -23.2% | – |
| COC(=O)c1ccccc1NC(=O)C1CCN(C(=O)c2ccc(OC)cc2)CC1 | – | 6.31 µM (active) |
| CCN1C(=O)[C@H]2[C@H]3[C@H](O)[C@H](O)C/C(=N/OC[C@@H](O)COCc4ccco4)[C@H]3CC[C@@H]2C1=O | -17.6% [at 11.4 µM] | – |
| O=C(Nc1cccc(F)c1)N1CCC2(CC1)CCN(C(=O)c1cnccn1)CC2 | 7.18% | – |
| COc1cc(O)oc1C=Nc1ccc(Cl)cc1 | – | 15.8 µM (active) |
| Cc1nc2ccccn2c1C(=O)N/N=C/c1ccccc1[N+](=O)[O-] | – | 12.6 µM (active) |
| Cn1c(=O)c2cc(S(=O)(=O)NCCC(=O)N3CC=C(c4ccccc4)CC3)ccc2n(C)c1=O | – | 10 µM (active) |
| Cc1cc(C(=O)CC#N)c(C)n1CC(F)(F)F | – | 3.16 µM (active) |
| CCN1C(=O)[C@H]2[C@H]3[C@H](O)[C@H](O)C/C(=N/OCC[C@H]4C=C[C@H](OC(C)=O)[C@@H](COC(C)=O)O4)[C@@H]3CC[C@@H]2C1=O | -18.6% [at 11.4 µM] | – |
| C=CCn1c(COc2ccccc2)nnc1SCC(=O)N/N=C/c1ccc(C)cc1 | – | 3.16 µM (active) |
| CC1(C)OCC([C@H](O)C2=CCCCC2=O)CO1 | -7.04% [at 11.4 µM] | – |
| CCN1C(=O)[C@H]2[C@H]3[C@H](O)[C@H](O)C/C(=N/OCC(C)C)[C@@H]3CC[C@@H]2C1=O | -6.7% [at 11.4 µM] | – |
| O=C(O)CSCCc1ccccc1 | 0.346% [at 11.4 µM] | – |
| CCC(C)NS(=O)(=O)c1ccc(NC(=O)CCC2CCCCC2)cc1 (centres undefined) | 14.9% [at 2.29 µM] | – |
| CCCCCCN1Cc2ccccc2C1 | – | inactive |
| CCn1c(SCC(=O)Nc2ccc3c(c2)OCCO3)nc2c(c1=O)SC(C)C2 (centres undefined) | – | 10 µM (active) |

Reference: PubChem BioAssay AID1851 (National Center for Advancing Translational Sciences (NCATS), 2009)
